Hits are enriched below; roughly 6% of the tested compounds scored in any of these assays.
D1 PAM – human D1 dopamine receptor positive modulation. potentiation, % at 10 µM. 0.036% of 360,000 active. HEK293 TREx D1 cells, calcium flux, dopamine EC20 potentiation; in the data active = potentiation above about 30%; note: 0% is about no effect
D1 antagonist – human D1 dopamine receptor antagonism; P21728; activity change, negative = inhibition, % at 10 µM; AID 504652; HEK293 TREx D1 cells, calcium flux, dopamine EC80; hits give low values; 3.2% of 360,000 active; in the data active = activity change below about -30%; note: % is set by controls: 0 for no effect and ±100 for the full control effect
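Antagonism measured as reduced calcium response to an EC80 dopamine addition following 180 s compound pre-read; cells were inducible HEK293 Trex D1 plated overnight at 30 C, read kinetically at 1 cycle/sec.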
D1 ag – activates the human D1 dopamine receptor. P21728. HEK293 T-REx D1 cells, calcium flux, agonist mode. activation, % at 2 µM. 1% of 360,000 active; in the data active = activation above about 30%; note: 0% is about no effect
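Agonism was scored from calcium flux recorded over 180 s (1 read/s) after pintool compound addition, following a 10-cycle baseline. Cells were inducible force-coupled HEK293 TREx D1, plated overnight at 30 C and loaded with no-wash calcium dye.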
D3 antag – D3 dopamine receptor (human) antagonism; D3R cells, DiscoveRx beta-arrestin luminescence, antagonist mode; hits give low values; max response, negative = inhibition, %; 2.5% of 360,000 active; in the data active = max response below about -50%; inconclusive = no clear call, values can overlap the other calls; note: % is set by controls: 0 for no effect and ±100 for the full control effect
Target sequence (P35462 whole entry, looked up): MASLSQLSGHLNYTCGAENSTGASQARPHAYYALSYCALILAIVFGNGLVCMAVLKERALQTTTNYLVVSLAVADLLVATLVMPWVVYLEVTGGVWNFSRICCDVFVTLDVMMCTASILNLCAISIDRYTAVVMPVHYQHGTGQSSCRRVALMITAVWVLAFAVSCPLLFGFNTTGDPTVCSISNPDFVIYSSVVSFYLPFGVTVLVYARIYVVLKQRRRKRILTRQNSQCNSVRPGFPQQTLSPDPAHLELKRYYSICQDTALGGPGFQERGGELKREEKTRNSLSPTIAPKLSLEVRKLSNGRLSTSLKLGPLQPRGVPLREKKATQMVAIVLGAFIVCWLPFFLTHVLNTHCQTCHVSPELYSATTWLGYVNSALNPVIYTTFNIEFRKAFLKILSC
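Cells plated overnight at 1500 cells/well, then exposed to library compounds with dopamine controls for 90 minutes at 37 degrees C. DiscoveRx reagent added for 30–60 minutes at room temperature; luminescence read, quantitative HTS format.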
D3 ag – activates the human D3 dopamine receptor | D3R DiscoveRx beta-arrestin cells, luminescence, 90 min | max activation, % | 0.58% of 410,000 active | AID 652048; in the data active = max activation above about 30%; note: 0% is about no effect
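Agonist mode: compounds and dopamine controls were applied to plated cells for 90 min at 37 degrees C after an overnight attachment at 1500 cells/well. Luminescent read-out followed 30 - 60 minutes at room temperature with DiscoveRx detection reagent.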
Active calls of the source: *; ? = inconclusive; . = no result given.

SMILES	D1 PAM	D1 antagonist	D1 ag	D3 antag	D3 ag
Cc1ccc(S(=O)(=O)Cc2cc(F)c([N+](=O)[O-])cc2[N+](=O)[O-])cc1	-8.2	-25.8	0.4	-22.9	-5.5
CCc1ccc(NC(=O)C2CCCN(c3nn4cc(-c5ccc(OC)cc5)nc4s3)C2)cc1 (stereo not drawn)	-1.6	1.0	1.8	.	13.3
CS(=O)(=O)c1ccc(C(=O)OCc2nnc(-c3ccc(Cl)cc3)o2)cc1[N+](=O)[O-]	-1.5	-13.1	-1.0	-54.8*	-12.4
CSc1nn(Cc2cccc(F)c2)c(N(C(C)=O)C(C)=O)c1S(=O)(=O)c1ccccc1	0.1	5.2	0.7	.	0.2
O=C1C(=C(c2ccccc2)N2CCOCC2)Cc2ccccc21	.	.	.	-124.7*	-19.8
O=C(O)CCc1nn2c3ccccc3nc2n(CCN2CCCCC2)c1=O	-4.8	-30.6*	6.6	5.8	2.4
COc1ccc(CNC(=O)Cn2c(SCC(=O)N(C)c3ccccc3)nc3ccccc32)cc1	2.4	-6.3	7.6	.	-15.7
CSCCC(C(=O)NCc1ccccc1)n1c(C2CCN(C(C)=O)CC2)nc2ccccc21 (stereo not drawn)	.	.	.	2.4	4.2
Cc1ccc(S(=O)(=O)Nc2ccc(N3CCN(C)CC3)nc2)cc1	4.7	8.9	5.4	-58.6*	-16.4
Cc1ccc2[nH]c3c(N4CCN(Cc5ccccc5)CC4)ncnc3c2c1	2.9	-36.7*	4.8	-14.2	4.8
CCCCCCc1cc2cc(S(=O)(=O)c3ccc(C)cc3)c(=O)oc2cc1O	-7.1	-8.4	27.4	16.9	27.0
CCC1CCC(C(=O)NC(C(=O)Nc2cccc(OC)c2)C(C)C)CC1 (stereo not drawn)	-0.8	-32.0*	4.4	.	1.2
CN1CCN(C(=O)/C=C/c2ccc([N+](=O)[O-])o2)CC1	-3.2	-31.5*	0.2	-2.3	-0.6
OC(COc1cccc2ccccc12)CN1CCN(c2ccccc2)CC1 (stereo not drawn)	-11.9	-25.3	7.7	-54.4*	34.9*
Cc1ccc(C)c(C(=O)COC(=O)c2ccccc2N2C(=O)C3C4CCC(C4)C3C2=O)c1 (stereo not drawn)	-5.1	-42.2*	14.7	1.5	2.7
O=C(NCCCNCc1ccccc1)/C(=N\O)c1ccccc1	-0.1	-1.4	3.7	-19.2	-3.8
CCn1nc(C)c(CNC(=O)c2ccc(OC3CCN(Cc4ccccn4)CC3)cc2)c1C	-5.7	-34.0*	5.5	22.5	19.4
COc1ccc(N2C(=O)CSC23C(=O)N(CC(=O)Nc2ccccc2F)c2ccccc23)cc1 (stereo not drawn)	-3.3	-2.2	8.6	.	-2.5
CC(=NNC(=S)N1CCCCCC1)c1cccc2cccnc12	.	.	.	-70.5*	-13.0
CCOc1cc(/C=N/NC(=O)c2ccncc2)ccc1OC(=O)c1ccccc1	-9.8	-39.5*	3.8	12.8	5.1
O=S1(=O)CCO[C@H]2Cc3ccccc3[C@H]2N1Cc1cccc(Cl)c1	-1.9	-17.0	-0.7	-8.2	6.2
CCCCN(C)C(=O)c1ccc2c(=O)n3nc(Nc4cc(C)ccc4C)sc3nc2c1	-3.5	-67.9*	3.2	.	0.1
Cc1nc(N2CCCC2)ncc1C(=O)NCc1ccc(F)cc1	0.4	-3.0	1.6	.	0.8
O=C(N/N=C\c1cn(-c2ccccc2)nc1-c1ccccc1)c1ccc(Br)o1	-9.3	15.1	1.5	61.4	1.3
CCC(C)(C)c1ccc(OCCCC[n+]2ccccc2)c(C(C)(C)CC)c1	-10.9	-3.5	165.8*	-5.1	-3.5
SMILES	D1 PAM	D1 antagonist	D1 ag	D3 antag	D3 ag
CC(C)N(Cc1nc(-c2ccccc2)no1)C(=O)CCCN1C(=O)c2ccccc2C1=O	-6.4	-49.4*	4.6	-11.7	4.1
O=C(Nc1ccccc1C(F)(F)F)C1CCN(c2nnc(-n3cccc3)s2)CC1	-4.7	-12.2	7.2	.	1.3
COC(=O)c1ccc(COC(=O)c2ccccn2)cc1	1.4	-14.9	0.2	10.9	-16.6
CCc1ccc2occ(CC(=O)NCc3ccccc3)c2c1	-0.3	-12.9	49.0*	.	-11.9
CCCn1nnc(NC(=O)c2cc3ccccc3o2)n1	8.9	5.9	4.2	-21.1	-2.2
CCCS(=O)(=O)Nc1cc(-c2cn3ccc(C)cc3n2)ccc1C	58.6*	2.8	0.2	.	8.0
Cc1ccc(/C=C2\NC(=S)NC2=O)cc1[N+](=O)[O-]	-7.7	-9.2	0.8	5.4	-3.7
Nc1ncc(Br)cc1S(=O)(=O)Nc1cc(C(F)(F)F)cc(C(F)(F)F)c1	-6.1	-34.0*	19.2	-14.6	-15.1
O=C(O)C1=C[C@@H](c2coc3ccccc3c2=O)C[C@@H](OCc2ccc(CO)cc2)O1	-0.4	-22.4	-5.4	6.5	6.6
CC(=O)n1c2ccccc2c2ccccc21	-3.5	-3.1	0.0	28.8	20.8
S=C1SC2(CCCCCC2)NC2=C1CCCCC2	.	.	.	32.9	0.6
Cc1ccc(-n2nc(C)c3c(C(=O)O)cc(C)nc32)cc1	-5.0	-49.6*	0.0	.	10.4
Cc1ccccc1S(=O)Cc1ccc(C(=O)NC2CCN(Cc3ccccc3)CC2)o1 (stereo not drawn)	-2.3	0.4	4.3	-21.9	-22.9
O=C(NC1CCCC1)c1ccccc1OCc1ccccc1	0.7	-8.6	0.9	11.5	7.6
OCCCN1CCN(CCCOc2ccccc2-c2ccccc2)CC1	-2.2	-19.1	4.4	?	-19.1
C=CCN(CC=C)S(=O)(=O)c1ccc(NC(=S)NC(=O)C2CC2)cc1	-7.2	-11.3	12.6	?	-5.3
CN1CCc2c(sc3c2C(=O)NC(c2cn(Cc4ccccc4)c4ccccc24)N3)C1 (stereo not drawn)	-2.0	11.4	3.1	-75.2*	-11.3
COc1ccccc1C(=O)Nc1c(C(=O)c2ccccc2)oc2ccccc12	5.8	22.3	4.4	.	-0.8
CC(C)Oc1ccc(CNC(=O)c2ccc(NC(=O)N3CCSc4ncccc43)cc2)cc1	-1.4	-0.3	1.4	.	-1.8
Cc1nc2ccc(S(=O)(=O)NC(C(=O)N3CCn4c3nc3ccccc34)C(C)C)cc2s1 (stereo not drawn)	-5.8	-54.9*	0.6	-8.9	6.2
COc1cc([N+](=O)[O-])cc(/C=N/NC(=O)CSc2ccccn2)c1O	6.1	-11.1	-1.2	-51.8*	-16.3
CCOC(=O)c1ccc2c(c1)N(Cc1cccc([N+](=O)[O-])c1)C(=O)c1ccccc1S2	2.2	-4.7	7.1	.	-5.5
Cc1cccc(NC(=O)CN2C(=O)c3cccc4cccc2c34)c1C	-4.2	-5.1	1.2	.	5.5
Cc1ccc(C(=O)NC(=S)Nc2ccccc2C(F)(F)F)cc1C	5.5	7.9	-2.5	-80.4*	-1.5
COc1ccccc1N(CC(=O)NCCc1ccccc1)S(C)(=O)=O	-1.8	19.3	-0.3	5.0	-8.6
COc1ccc(COCC(O)CN2CCN(S(=O)(=O)c3ccc(C(C)C)cc3)CC2)cc1 (stereo not drawn)	-0.3	-30.3*	6.4	7.1	4.5
CCCCNC(=O)NC12CC3CC(CC(C3)C1)C2	-1.9	-7.0	-0.1	-4.3	-3.0
